The panel holds about 79,000 compounds, 15% with a hit somewhere; the sample as a whole holds those more often. A number with no mark means an inactive call. Rule as the data show it: active = growth inhibition above about 70%; inactive = the rest.

A short description of the first test: NCI Yeast Anticancer Drug Screen. Data for the cln2 rad14 strain (AID 165).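 Also: 0% = growth equal to vehicle treated cultures.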 The settings on record: S. cerevisiae cln2 rad14 strain, at 50.0 µM, hits give high values. In a few lines: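 Each compound was tested on cln2 rad14 yeast. Inhibition of growth was calculated against vehicle-exposed controls.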
For `CCOC(=O)/C(C#N)=C/c1cccc(C)c1`, the growth inhibition is 13.3%.
On the same count and under the same terms, as for `Cc1c(O)cnc2nn(-c3ccccc3)c(=N)n12`, the figure is 15.9%.
Still for that read-out and setting: as for `Nc1nc(N)c2cc(S(=O)(=O)c3cccc(C(F)(F)F)c3)ccc2n1`, the figure is 11.2%; as for `CC1CCC(C(=O)O)N1` (stereo not drawn), 4.45%.
Take `COc1cc(/C=C(\C#N)C(=O)c2ccccc2)ccc1OCc1ccccc1`: the growth inhibition is 1.25%.
For the compound `COc1ccc(C2OC(N)=C(O)C2=O)cc1OC` (stereo not drawn), the growth inhibition was 11.2%.
Still for that read-out and setting: as for `CCCNc1ccc(C2=NCCCN2)cc1`, the figure is 7.25%.
The same measure, in the same setting: as for `N#CSc1cc(S(N)(=O)=O)ccc1N`, the figure is -5.35%; as for `O=C(O)c1cccc([N+](=O)[O-])c1O`, -0.7%; as for `COc1cc(-c2ccc(NC(=O)NC3CC3)c(OC)c2)ccc1NC(=O)NC1CC1`, 3.15%.
For the compound `COc1cc([C@@H]2c3cc4c(cc3[C@H](O)[C@H]3COC(=O)[C@H]23)OCO4)cc(OC)c1OC`, the growth inhibition is 5.1%.
Take `CC(=O)Cc1cc(-c2cc(CC(C)=O)[nH]n2)n[nH]1`: the growth inhibition is -25.5%.
With `O=c1[nH]n(-c2ccccc2)c(=O)cc1Cl`, the growth inhibition was -0.3%.
As for `Cc1cc(C)cc(NCCC#N)c1`, the growth inhibition is -1.75%.
Same read-out and setting: as for `CN(C)/N=C/c1ccccc1O`, the figure is -6.85%; as for `NC(=S)CN1CCOCC1`, 1.6%.
On to `O=C(O)CSCSCC(=O)O`, for which the growth inhibition was 20.2%.
On the same count and under the same terms, as for `CCOC(=O)CCCC(=O)OCC`, the figure is 7.7%.
For `Cc1ccc(C(=O)NC2c3ccccc3Oc3ccccc32)cc1`, the growth inhibition was -12%.
With `O=C1N(C[P+](c2ccccc2)(c2ccccc2)c2ccccc2)CCCN1C[P+](c1ccccc1)(c1ccccc1)c1ccccc1`, the growth inhibition was 14.9%.
Regarding `Nc1ccc(N)c([N+](=O)[O-])c1`, the growth inhibition is -39%.
In the case of `COc1ccccc1N1CCN(C(=S)Nc2ccccc2)CC1`, the growth inhibition was -1.05%.
On the same count and under the same terms, the same measure for `c1ccc(Sc2ccccc2)cc1`: -63.6%; for `CC(=O)OC(C(=O)O)c1ccccc1` (stereo not drawn): 13.8%; for `CSc1[nH]c(=O)ncc1F`: -4.15%.
As for `CC(=O)NC(N)=S`, the growth inhibition is -3.05%.
For `Cc1nc2ccccc2c2nnc(SCC(=O)N(Cc3ccccc3)c3ccccc3)n12`, the growth inhibition was 8.25%.
Turning to `COc1ccc(C2(O)CCCCC2)cc1`, the growth inhibition is 6.45%.
`CCN(CC)CCCC(C)Nc1ccnc(/C=C/c2ccc(Cl)cc2)c1` (stereo not drawn): the growth inhibition is -2.55%.
For the compound `Cc1cc(=O)[nH]c(NN=C2CCCC2)n1`, the growth inhibition was -2.6%.
For `CC1=CC(C)(C)NC(=S)N1c1ccc(S(=O)(=O)O)c2cccc(S(=O)(=O)O)c12`, the growth inhibition is -30.9%.
In the case of `OCCN1CCOCC1`, the growth inhibition is 24.9%.
With `O=P(O)(O)OCC(O)CO` (stereo not drawn), the growth inhibition is 25.3%.
With `CNC(=O)c1ccccc1CC1(O)c2ccccc2Oc2ccccc21`, the growth inhibition is 0.7%.

The next test is described as follows: NCI Yeast Anticancer Drug Screen. Data for the bub3 strain (AID 167). The settings on record: S. cerevisiae bub3 mutant strain, at 50.0 µM, hits give high values. In outline: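 Part of a panel of yeast mutants defective in DNA damage repair or cell cycle regulation. Each strain is grown with compound, and inhibition is calculated relative to solvent-treated cultures.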
For `C1CNC(C2=NCCN2)=N1`, the growth inhibition is -31.8%.
The same measure, in the same setting: the same measure for `CCOC(=O)/C(C#N)=C/c1cccc(C)c1`: 23.2%; for `Cc1c(O)cnc2nn(-c3ccccc3)c(=N)n12`: 15%.
Regarding `Nc1nc(N)c2cc(S(=O)(=O)c3cccc(C(F)(F)F)c3)ccc2n1`, the growth inhibition was -15.4%.
In the case of `CC1CCC(C(=O)O)N1` (stereo not drawn), the growth inhibition was -3.2%.
As to `COc1cc(/C=C(\C#N)C(=O)c2ccccc2)ccc1OCc1ccccc1`, the growth inhibition is -26.7%.
In the case of `COc1ccc(C2OC(N)=C(O)C2=O)cc1OC` (stereo not drawn), the growth inhibition is -30.1%.
As for `Cc1nc2ccccc2c(C(=O)O)c1O`, the growth inhibition was 11.1%.
In the case of `CCCNc1ccc(C2=NCCCN2)cc1`, the growth inhibition is 17.5%.
As for `N#CSc1cc(S(N)(=O)=O)ccc1N`, the growth inhibition is -1%.
For `O=C(O)c1cccc([N+](=O)[O-])c1O`, the growth inhibition is -0.8%.
With `COc1cc(-c2ccc(NC(=O)NC3CC3)c(OC)c2)ccc1NC(=O)NC1CC1`, the growth inhibition is -25.2%.
`COc1cc([C@@H]2c3cc4c(cc3[C@H](O)[C@H]3COC(=O)[C@H]23)OCO4)cc(OC)c1OC`: the growth inhibition is 3.6%.
The same measure, in the same setting: as for `CC(=O)Cc1cc(-c2cc(CC(C)=O)[nH]n2)n[nH]1`, the figure is -5.45%; as for `O=c1[nH]n(-c2ccccc2)c(=O)cc1Cl`, 3.55%; as for `Cc1cc(C)cc(NCCC#N)c1`, 11.8%.
Turning to `O=C(Cc1ccccc1)Cc1ccccc1`, the growth inhibition is -8.65%.
As for `CN(C)/N=C/c1ccccc1O`, the growth inhibition was -21.6%.
As for `NC(=S)CN1CCOCC1`, the growth inhibition is 1.3%.
On to `O=C(O)CSCSCC(=O)O`, for which the growth inhibition is 4.8%.
As to `CCOC(=O)CCCC(=O)OCC`, the growth inhibition was 22.8%.
For the compound `Cc1ccc(C(=O)NC2c3ccccc3Oc3ccccc32)cc1`, the growth inhibition was 6.85%.
With `O=C1N(C[P+](c2ccccc2)(c2ccccc2)c2ccccc2)CCCN1C[P+](c1ccccc1)(c1ccccc1)c1ccccc1`, the growth inhibition is 15.1%.
On to `Nc1ccc(N)c([N+](=O)[O-])c1`, for which the growth inhibition is -14.8%.
For the compound `COc1ccccc1N1CCN(C(=S)Nc2ccccc2)CC1`, the growth inhibition is -2.7%.
As for `c1ccc(Sc2ccccc2)cc1`, the growth inhibition is -7.95%.
As to `O=C(NC1CCCCC1)OCc1c(COC(=O)NC2CCCCC2)c(-c2ccc(Cl)c(Cl)c2)n2c1CCC2`, the growth inhibition is -5.3%.
For `CC(=O)OC(C(=O)O)c1ccccc1` (stereo not drawn), the growth inhibition is -8%.
Consider `CSc1[nH]c(=O)ncc1F`, for which the growth inhibition is -2.3%.
Regarding `CC(=O)NC(N)=S`, the growth inhibition is -3.25%.
Regarding `Cc1nc2ccccc2c2nnc(SCC(=O)N(Cc3ccccc3)c3ccccc3)n12`, the growth inhibition was -3.9%.
Same read-out and setting: as for `COc1ccc(C2(O)CCCCC2)cc1`, the figure is 7.35%.
On to `CCN(CC)CCCC(C)Nc1ccnc(/C=C/c2ccc(Cl)cc2)c1` (stereo not drawn), for which the growth inhibition is -39.5%.
Still for that read-out and setting: as for `Cc1cc(=O)[nH]c(NN=C2CCCC2)n1`, the figure is -33.5%; as for `CC1=CC(C)(C)NC(=S)N1c1ccc(S(=O)(=O)O)c2cccc(S(=O)(=O)O)c12`, 4.3%.
`OCCN1CCOCC1`: the growth inhibition was 7%.
Same read-out and setting: the same measure for `CCOC(=O)C(C#N)Cc1ccccc1` (stereo not drawn): -1.6%; for `O=P(O)(O)OCC(O)CO` (stereo not drawn): -22.1%.
As to `CNC(=O)c1ccccc1CC1(O)c2ccccc2Oc2ccccc21`, the growth inhibition was -9.25%.

Values taken from PubChem BioAssay (NCI).
